Shown are actives, neighbours in structure and some others; about 7.9% of the full set was active somewhere.
HCV inhibitor = inhibitors of hepatitis C virus infection | Huh7.5.1 HCVcc-Cre infection, luciferase reporter, 44 h | Potency, µM (highest dose often 41.8 µM), for the others: at the top dose activity change, negative = inhibition, most hits filed as inhibitors | 340,000 compounds, 3.4% hits; active = well fitted inhibition curve with a large enough effect; inconclusive = small, poorly fitted or top-dose-only effect, or another doubt; inactive = no such curve, though single readings can be large or run the other way; note: potency is the fitted concentration of half-maximal effect
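Compounds are dispensed onto cells plated 4 h earlier at 1,000 per well, with HCVcc-Cre virus (about 0.5 moi) added next. Following 44 h of culture, luminescent signal is measured for 15 sec after 15 min with substrate at room temperature.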
HCMV antiviral = blocks human cytomegalovirus replication. 410,000 compounds, 4.5% hits. HFF cells, HCMV-luciferase reporter, 72 h; stronger effect = lower value. activity change, negative = inhibition, % at 57.5 µM. AID 1259415; in the data active = activity change below about -60%; inconclusive = no clear call, values can overlap the other calls; inactive = above about -39%
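Human foreskin fibroblasts infected with luciferase-reporter HCMV at MOI 1 PFU/cell, compounds at two doses. Luciferase measured 72 h post infection; normalized to buffer-only basal and Salinomycin (10uM) controls.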
FMDV inh = blocks foot and mouth disease virus; FMDV antiviral cell-based qHTS; Potency, µM (highest dose often 57.9 µM), for the others: top-dose activity change, negative = inhibition, actives largely listed as inhibitors; 410,000 compounds, 1.2% hits; AID 1159524; calls by dose curve; tested in HEK293T cells; note: read-out not given here; potency is the fitted concentration of half-maximal effect; nearly all actives have a fitted effect of over 45% in size
LASV entry inh = inhibitors of Lassa virus binding or cell entry; Lassa virus pseudotype entry inhibition, cell reporter; Potency, µM (highest dose often 37.9 µM), inactives show at the highest dose activity change, negative = inhibition, actives largely listed as inhibitors; 300,000 compounds, 1.2% hits; calls by dose curve; tested in HEK293 cells; note: potency is the fitted concentration of half-maximal effect; nearly all actives have a fitted effect of over 50% in size
Marburg entry inh = Marburg virus entry inhibition; 300,000 compounds, 1.8% hits; AID 540276; Potency, µM (highest dose often 37.8 µM), for inactives: at the top dose activity change, negative = inhibition, usual class: inhibitors; Marburg virus pseudotyped entry inhibition, cell reporter; calls by dose curve; tested in HEK293 cells; note: potency is the fitted concentration of half-maximal effect
* hit, by the source's call; [ ] = dose if it differs, or a comment. % is set by controls: 0 for no effect and ±100 for the full control effect.

Results for CSc1ccc(CCNC(=O)CN2C(=O)c3cccnc3Oc3ccc(Cl)cc32)cc1 ?
HCMV antiviral: inconclusive; FMDV inh: -26.8%; LASV entry inh: inconclusive

Results for Cc1ccc(N(CC(=O)N2CCN(c3cc(Cl)ccc3C)CC2)S(=O)(=O)c2c(C)noc2C)cc1 ?
HCMV antiviral: -35.4; FMDV inh: -25.3%; LASV entry inh: inconclusive; Marburg entry inh: inconclusive

Results for COc1ccc(C(=O)O/N=C(\N)c2ccc(OC)c(OC)c2)c(OC)c1 ?
HCV inhibitor: 12.6µM*; FMDV inh: 16.1%; Marburg entry inh: 1.2%

Results for CCCCN1CC(COCc2ccccc2)Oc2cccc(NCc3cc(OC)c(OC)c(OC)c3)c2S1(=O)=O (configuration not stated) ?
HCMV antiviral: -15.1

Results for Cc1ccc(OCC(=O)Nc2cccc(C(=O)OCc3cc(=O)n4nc(C)sc4n3)c2)cc1 ?
HCMV antiviral: 4.0; FMDV inh: 12.6µM*; LASV entry inh: inconclusive

Results for COCCCCCCCCCCCC(=O)O ?
FMDV inh: -0.7%[6.7 µM]

Results for O=C(c1cccc(S(=O)(=O)N2CCc3ccccc3C2)c1)N1CCN(c2ccccc2)CC1 ?
HCV inhibitor: inconclusive; HCMV antiviral: 1.7; FMDV inh: inconclusive; LASV entry inh: 16.4µM*; Marburg entry inh: inconclusive

Results for N=c1c(S(=O)(=O)c2ccc(Cl)cc2)cc2c(=O)n3ccccc3nc2n1C1CCCC1 ?
HCV inhibitor: inconclusive; HCMV antiviral: 63.4; FMDV inh: -19.5%; LASV entry inh: -19.9%[46.1 µM]; Marburg entry inh: 1.8%[46.1 µM]

Results for CCN1CCN(c2nnc(-c3ccc(F)cc3)c3ccccc23)CC1 ?
HCV inhibitor: 2.82µM*; HCMV antiviral: 12.7; FMDV inh: -14.8%; LASV entry inh: -25.0%[46.1 µM]; Marburg entry inh: inconclusive

What do the screens show for `Clc1ccc2c(c1)-c1[nH]ncc1CS2`?
HCV inhibitor: -23.0%; HCMV antiviral: -61.3*; FMDV inh: -14.4%; LASV entry inh: 16.0%[46.1 µM]; Marburg entry inh: 1.6%[46.1 µM]

How did COC(=O)c1cc(Cl)cc2c(C)c(C3(O)CCCCC3)[nH]c12 do in these assays?
HCV inhibitor: 8.91µM*; HCMV antiviral: 26.9; FMDV inh: inconclusive

Results for CC(C)Cc1cc(C(=O)NCC2Cc3cc(F)cc(-c4ccccn4)c3O2)no1 (configuration not stated) ?
FMDV inh: 6.1%

What do the screens show for `O=C(CSc1nc2ccsc2c(=O)n1Cc1ccccc1Cl)NCc1ccc(Cl)cc1`?
HCMV antiviral: 5.8; FMDV inh: 15.0%; LASV entry inh: 0.9%[46.1 µM]

What do the screens show for `Cc1ccc(C)c(SCC(=O)NNC(=O)c2csc(N3CCOCC3)n2)c1`?
HCV inhibitor: -4.7%; HCMV antiviral: -61.6*; FMDV inh: 1.7%

What do the screens show for `CCN(Cc1ccccc1)C(=O)c1nc(-c2cccc(F)c2)n2c1CCCCC2`?
HCMV antiviral: -11.9; FMDV inh: -12.9%; LASV entry inh: 8.5%[46.1 µM]

What do the screens show for `CCOC(=O)c1nc(Nc2ccc(Nc3ccccc3)cc2)c2ccccc2n1`?
HCV inhibitor: 11.2µM*; HCMV antiviral: inconclusive; FMDV inh: inconclusive

How did CC(=O)Nc1ccc(S(=O)(=O)Nc2cccc(NC(=O)c3ccco3)c2)cc1 do in these assays?
HCV inhibitor: inconclusive; HCMV antiviral: -70.8*; FMDV inh: 11.7%; LASV entry inh: -4.5%[46.1 µM]; Marburg entry inh: -8.8%[46.1 µM]

How did Cc1cccc(-c2nc(CN3CCCC(C(=O)NCc4ccc(Cl)cc4)C3)c(C)o2)c1 (configuration not stated) do in these assays?
HCMV antiviral: 6.6; FMDV inh: inconclusive; LASV entry inh: -27.1%[46.1 µM]; Marburg entry inh: 7.4%[46.1 µM]

Results for O=C(c1cccc(S(=O)(=O)N2CCc3ccccc32)c1)N1CCCC(C(F)(F)F)C1 (configuration not stated) ?
HCV inhibitor: 11.2µM*; HCMV antiviral: inconclusive; FMDV inh: -24.1%; LASV entry inh: -12.7%; Marburg entry inh: -0.8%

What do the screens show for `COc1ccc(Nc2nc(N3CCCCC3)nc(N3CCCCC3)n2)c(OC)c1`?
HCV inhibitor: 12.6%; HCMV antiviral: -15.7; FMDV inh: -23.0%; LASV entry inh: -2.9%; Marburg entry inh: -6.8%

How did O=C(c1ccoc1)N1CCOc2ccc(CN3CCC(Oc4cccnc4)CC3)cc2C1 do in these assays?
FMDV inh: 1.1%

Results for CC(=O)Nc1ccc(S(=O)(=O)N2CCN(CC(=O)N3CCOCC3)CC2)cc1 ?
HCV inhibitor: 21.0%; HCMV antiviral: 35.6; FMDV inh: 3.9%; LASV entry inh: 5.5%; Marburg entry inh: -1.4%

What do the screens show for `CCOC(=O)c1cc(C)n(Cc2ccc(OCC)c(OC)c2)c1C`?
HCV inhibitor: 11.2µM*; HCMV antiviral: -8.4; FMDV inh: inconclusive; LASV entry inh: -17.9%; Marburg entry inh: -24.2%

What do the screens show for `Cc1nc2c(OCc3ccccc3)cccn2c1CC#N`?
FMDV inh: 6.6%; LASV entry inh: inconclusive; Marburg entry inh: inconclusive

How did COC(=O)c1ccc(-c2nc3ccccc3[nH]2)cc1 do in these assays?
HCV inhibitor: -5.4%; HCMV antiviral: 58.2; FMDV inh: -78.9%; LASV entry inh: 7.31µM*; Marburg entry inh: 1.84µM*

How did COC(=O)C(O)(c1ccccc1)C(Nc1ccc(OC)cc1)c1ccc(Cl)cc1 (configuration not stated) do in these assays?
HCMV antiviral: -2.9

Results for O=C(C1CCN(C2CCN(Cc3ccsc3)CC2)CC1)N1CCOCC1 ?
HCV inhibitor: inconclusive; HCMV antiviral: 3.8; FMDV inh: -11.8%; LASV entry inh: 2.8%; Marburg entry inh: 17.9%

Results for Cc1c(-c2nc(-c3ccc(C(C)(C)C)cc3)no2)n(C)oc1=O ?
HCV inhibitor: 2.5%; HCMV antiviral: 97.1; FMDV inh: 63.1µM*; LASV entry inh: inconclusive; Marburg entry inh: inconclusive

Results for O=C(CCCn1c(=O)[nH]c2cc(Cl)ccc2c1=O)NCCCN1CCN(c2ccc(F)cc2)CC1 ?
HCV inhibitor: 7.94µM*; HCMV antiviral: -61.7*; FMDV inh: inconclusive

How did OCc1nc2ccccc2n1Cc1c(F)cccc1Cl do in these assays?
HCV inhibitor: 2.1%; HCMV antiviral: -23.3; FMDV inh: -28.1%; LASV entry inh: 15.3%[46.1 µM]; Marburg entry inh: -8.9%[46.1 µM]

What do the screens show for `NC(=O)c1nn2c(C(F)(F)F)cc(-c3ccccc3)nc2c1Br`?
HCV inhibitor: 0.891µM*; HCMV antiviral: -9.7; FMDV inh: -7.7%

What do the screens show for `Cc1ccc(OCC(=O)c2cc(C)n(C3CC3)c2C)c([N+](=O)[O-])n1`?
HCV inhibitor: -5.2%; HCMV antiviral: -64.3*; FMDV inh: 22.9%; LASV entry inh: -5.2%; Marburg entry inh: 19.3%

What do the screens show for `C[C@@H]1CN(C2CCN(S(=O)(=O)Cc3ccccc3)CC2)C[C@H](C)O1`?
Marburg entry inh: -0.1%
